Counter-ions that a name gives are not always drawn.
Columns and labels:
Conditions in all cases: treatment time: 24 h
A549-GM130-SQSTM1 [1] = test: lowest phenotypically active concentration; higher = less potent
Procedure, shortened: (§1)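 The reporter lines, fifteen in total and built by gene editing in A549, HepG2 and WPMY1 cells, used BFP for segmentation alongside GFP and RFP/FusionRed markers. Each was treated at 0.3, 1, 3 or 9 µM for 24 h in four wells and then imaged live, with live-cell features normalised to solvent control wells. Deviation meant ≥3 of 4 wells beyond the 95th percentile of control Euclidean distances; reproducibility meant a median replicate Pearson correlation above the 95th percentile of non-replicates. Only conditions meeting both were scored as phenotypically active.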

HepG2-GM130-SQSTM1 [2] = test: as above
Procedure, shortened: as §1

HepG2-TUBA1B-RELA [3] = test: as above
Procedure, shortened: as §1

WPMY1-GM130-SQSTM1 [4] = test: as above
Procedure, shortened: as §1

A549-ACTB-RAB5A = test: phenotypically active (imaging signature differs from DMSO and reproducible) at any of 0.3-9 uM (binary (1 = active, 0 = inactive)); higher = active
Procedure, shortened: as §1

A549-CANX-COX4 = test: as above
Procedure, shortened: as §1

A549-GM130-SQSTM1 [5] = test: as above
Procedure, shortened: as §1

A549-TP53BP1-CLTA = test: as above
Procedure, shortened: as §1

A549-TUBA1B-RELA = test: as above
Procedure, shortened: as §1

HepG2-ACTB-RAB5A = test: as above
Procedure, shortened: as §1

HepG2-CANX-COX4 [6] = test: as above
Procedure, shortened: as §1

HepG2-GM130-SQSTM1 [7] = test: as above
Procedure, shortened: as §1

HepG2-TP53BP1-CLTA = test: as above
Procedure, shortened: as §1

HepG2-TUBA1B-RELA [8] = test: as above
Procedure, shortened: as §1

WPMY1-ACTB-RAB5A = test: as above
Procedure, shortened: as §1

WPMY1-CANX-COX4 = test: as above
Procedure, shortened: as §1

WPMY1-GM130-SQSTM1 [9] = test: as above
Procedure, shortened: as §1

WPMY1-TP53BP1-CLTA = test: as above
Procedure, shortened: as §1

WPMY1-TUBA1B-RELA = test: as above
Procedure, shortened: as §1

HepG2-CANX-COX4 [10] = test: lowest phenotypically active concentration; higher = less potent
Procedure, shortened: as §1

Row | Compound | lowest phenotypically active concentration (A549-GM130-SQSTM1 [1]) | lowest phenotypically active concentration (HepG2-GM130-SQSTM1 [2]) | lowest phenotypically active concentration (HepG2-TUBA1B-RELA [3]) | lowest phenotypically active concentration (WPMY1-GM130-SQSTM1 [4]) | phenotypically active (A549-ACTB-RAB5A) | phenotypically active (A549-CANX-COX4) | phenotypically active (A549-GM130-SQSTM1 [5]) | phenotypically active (A549-TP53BP1-CLTA) | phenotypically active (A549-TUBA1B-RELA) | phenotypically active (HepG2-ACTB-RAB5A) | phenotypically active (HepG2-CANX-COX4 [6]) | phenotypically active (HepG2-GM130-SQSTM1 [7]) | phenotypically active (HepG2-TP53BP1-CLTA) | phenotypically active (HepG2-TUBA1B-RELA [8]) | phenotypically active (WPMY1-ACTB-RAB5A) | phenotypically active (WPMY1-CANX-COX4) | phenotypically active (WPMY1-GM130-SQSTM1 [9]) | phenotypically active (WPMY1-TP53BP1-CLTA) | phenotypically active (WPMY1-TUBA1B-RELA) | lowest phenotypically active concentration (HepG2-CANX-COX4 [10])
1 | O=C(NCCN1CCC2(CC1)C(=O)NCN2c1cccc(F)c1)c1ccc(F)c(F)c1 [ML 298 hydrochloride] | 9 µM | 9 µM | 9 µM | 9 µM | 1 (active) | 1 (active) | 1 (active) | 1 (active) | 1 (active) | 1 (active) | 0 (inactive) | 1 (active) | 1 (active) | 1 (active) | 1 (active) | 1 (active) | 1 (active) | 0 (inactive) | 1 (active) | 
2 | C[C@@]12C(=O)OC(=O)[C@]1(C)[C@H]1CC[C@@H]2O1 [Cantharidin] | 3 µM | 9 µM | 3 µM | 3 µM | 1 (active) | 1 (active) | 1 (active) | 1 (active) | 0 (inactive) | 1 (active) | 1 (active) | 1 (active) | 1 (active) | 1 (active) | 1 (active) | 1 (active) | 1 (active) | 1 (active) | 1 (active) | 9 µM
3 | CN1CCC2=C[C@H](O)[C@H]3OC(=O)c4cc5c(cc4[C@H]3[C@@H]21)OCO5 [Hippeastrine hydrobromide] |  |  |  |  | 1 (active) | 0 (inactive) | 0 (inactive) | 0 (inactive) | 0 (inactive) | 0 (inactive) | 1 (active) | 0 (inactive) | 0 (inactive) | 0 (inactive) | 0 (inactive) | 0 (inactive) | 0 (inactive) | 0 (inactive) | 0 (inactive) | 9 µM
4 | Cc1c(C(=O)Nc2cccc(C(F)(F)F)c2)cc(-c2ccccc2)n1CCCN1CCOCC1 | 9 µM |  |  |  | 1 (active) | 0 (inactive) | 1 (active) | 0 (inactive) | 0 (inactive) | 0 (inactive) | 0 (inactive) | 0 (inactive) | 0 (inactive) | 0 (inactive) | 0 (inactive) | 0 (inactive) | 0 (inactive) | 0 (inactive) | 0 (inactive) | 
5 | CC[C@@H]1C=CC=CC[C@H](C)[C@@H](O)[C@](C)(O)C(=O)[C@H](C)[C@@H](O)[C@H](C)C(=O)[C@H](C)[C@@H](O)[C@H](C)C=CC(=O)O[C@H]2[C@@H](C)[C@@H](CC1)O[C@@]1(CC[C@@H](C)[C@@H](C[C@H](C)O)O1)[C@@H]2C [Oligomycin A] | ≤ 0.3 µM | ≤ 0.3 µM | ≤ 0.3 µM |  | 1 (active) | 1 (active) | 1 (active) | 1 (active) | 1 (active) | 1 (active) | 1 (active) | 1 (active) | 1 (active) | 1 (active) | 0 (inactive) | 1 (active) | 0 (inactive) | 0 (inactive) | 0 (inactive) | ≤ 0.3 µM
6 | COC(=O)[C@@]1(O)C[C@H]2O[C@]1(C)n1c3ccccc3c3c4c(c5c6ccccc6n2c5c31)C(=O)NC4 | ≤ 0.3 µM | ≤ 0.3 µM | ≤ 0.3 µM | ≤ 0.3 µM | 1 (active) | 1 (active) | 1 (active) | 1 (active) | 1 (active) | 1 (active) | 1 (active) | 1 (active) | 1 (active) | 1 (active) | 1 (active) | 1 (active) | 1 (active) | 1 (active) | 1 (active) | ≤ 0.3 µM
7 | O=c1[nH]c2ccccc2n1C1CCN(CCCC(c2ccc(F)cc2)c2ccc(F)cc2)CC1 [pimozide] | 9 µM | 3 µM | 3 µM |  | 1 (active) | 0 (inactive) | 1 (active) | 0 (inactive) | 1 (active) | 1 (active) | 0 (inactive) | 1 (active) | 0 (inactive) | 1 (active) | 0 (inactive) | 0 (inactive) | 0 (inactive) | 0 (inactive) | 0 (inactive) | 
8 | CC[C@@H](C)C(=O)O[C@H]1[C@H](O)[C@H]2[C@@H](CN3C[C@@H](C)CC[C@H]3[C@@]2(C)O)C2C[C@]34O[C@]5(O)[C@@H](OC(=O)[C@](C)(O)CC)CC[C@@]3(C)[C@@H]5[C@@H](OC(C)=O)[C@@H](OC(C)=O)[C@H]4[C@@]21O (stereo partly specified) [Protoveratrine A] | 3 µM |  |  |  | 0 (inactive) | 0 (inactive) | 1 (active) | 0 (inactive) | 0 (inactive) | 0 (inactive) | 0 (inactive) | 0 (inactive) | 0 (inactive) | 0 (inactive) | 0 (inactive) | 0 (inactive) | 0 (inactive) | 0 (inactive) | 0 (inactive) | 
9 | Cc1sc2c(c1C)C(c1ccc(Cl)cc1)=N[C@@H](CC(N)=O)c1nnc(C)n1-2 | ≤ 0.3 µM | ≤ 0.3 µM | ≤ 0.3 µM | ≤ 0.3 µM | 1 (active) | 1 (active) | 1 (active) | 1 (active) | 1 (active) | 1 (active) | 1 (active) | 1 (active) | 1 (active) | 1 (active) | 1 (active) | 1 (active) | 1 (active) | 1 (active) | 1 (active) | ≤ 0.3 µM
10 | CC[C@H]1CN2CC[C@H]1C[C@@H]2[C@@H](O)c1ccnc2ccc(OC)cc12 [Hydroquinidine HCl] |  | 9 µM |  |  | 1 (active) | 0 (inactive) | 0 (inactive) | 0 (inactive) | 1 (active) | 0 (inactive) | 1 (active) | 1 (active) | 0 (inactive) | 0 (inactive) | 1 (active) | 1 (active) | 0 (inactive) | 0 (inactive) | 1 (active) | 9 µM
11 | CCCCCC[C@H]1C(=O)O[C@H](C)[C@H](NC(=O)c2cccc(NC=O)c2O)C(=O)O[C@@H](C)[C@@H]1OC(=O)CC(C)C [antimycin a] | ≤ 0.3 µM | ≤ 0.3 µM | ≤ 0.3 µM | 1 µM | 1 (active) | 1 (active) | 1 (active) | 1 (active) | 1 (active) | 1 (active) | 1 (active) | 1 (active) | 1 (active) | 1 (active) | 1 (active) | 1 (active) | 1 (active) | 1 (active) | 1 (active) | ≤ 0.3 µM
12 | COc1cc2c(c(OC)c1OC)-c1ccc(O)c(=O)cc1[C@@H](N)CC2 [Trimethylcolchicinic acid] | 9 µM |  | 9 µM |  | 1 (active) | 1 (active) | 1 (active) | 1 (active) | 1 (active) | 0 (inactive) | 1 (active) | 0 (inactive) | 0 (inactive) | 1 (active) | 0 (inactive) | 0 (inactive) | 0 (inactive) | 0 (inactive) | 0 (inactive) | 9 µM
13 | Cc1cc2c(C(C)C)c(O)c(O)c(C=O)c2c(O)c1-c1c(C)cc2c(C(C)C)c(O)c(O)c(C=O)c2c1O [gossypol] | 3 µM | 9 µM | 9 µM | 9 µM | 1 (active) | 1 (active) | 1 (active) | 1 (active) | 1 (active) | 1 (active) | 1 (active) | 1 (active) | 1 (active) | 1 (active) | 1 (active) | 1 (active) | 1 (active) | 1 (active) | 1 (active) | 9 µM
14 | C[C@]12CC[C@H]3[C@@H](CC[C@]4(O)C[C@@H](O)CC[C@]34C=O)[C@@]1(O)CC[C@@H]2C1=CC(=O)OC1 [Strophanthidin] | ≤ 0.3 µM | 1 µM | ≤ 0.3 µM | ≤ 0.3 µM | 1 (active) | 1 (active) | 1 (active) | 1 (active) | 1 (active) | 1 (active) | 1 (active) | 1 (active) | 1 (active) | 1 (active) | 1 (active) | 1 (active) | 1 (active) | 1 (active) | 1 (active) | 1 µM
15 | COc1ccc(N(C(=O)Oc2c(C)cccc2C)c2ccnc(Nc3ccc(N4CCN(C)CC4)cc3)n2)c(OC)c1 | 1 µM | 3 µM | ≤ 0.3 µM |  | 1 (active) | 1 (active) | 1 (active) | 1 (active) | 1 (active) | 1 (active) | 1 (active) | 1 (active) | 1 (active) | 1 (active) | 1 (active) | 0 (inactive) | 0 (inactive) | 1 (active) | 0 (inactive) | 1 µM
16 | CC(C)(C)c1cc(C=C(C#N)C#N)cc(Br)c1O | 9 µM |  |  |  | 0 (inactive) | 0 (inactive) | 1 (active) | 0 (inactive) | 0 (inactive) | 0 (inactive) | 0 (inactive) | 0 (inactive) | 0 (inactive) | 0 (inactive) | 0 (inactive) | 0 (inactive) | 0 (inactive) | 0 (inactive) | 0 (inactive) | 
17 | C[C@H](CCC(=O)O)C[C@H](C)C[C@H](C)C(=O)/C=C(\O)[C@H](C)C[C@H](C)C/C=C/[C@@H](C)[C@@H](O)[C@@H](C)[C@@H](O)C[C@@H]1CC[C@@](C)([C@H]2CC[C@@](C)([C@@H](C)O)O2)O1 [Ionomycin free acid] |  |  | 9 µM | 9 µM | 0 (inactive) | 1 (active) | 0 (inactive) | 0 (inactive) | 0 (inactive) | 0 (inactive) | 1 (active) | 0 (inactive) | 0 (inactive) | 1 (active) | 1 (active) | 1 (active) | 1 (active) | 1 (active) | 0 (inactive) | 9 µM
18 | CCN1CCN(C(=O)Cc2ccc(Nc3ncc(F)c(Nc4ccc(C(=O)Nc5ccccc5Cl)cc4)n3)cc2)CC1 | 1 µM | 1 µM | ≤ 0.3 µM |  | 1 (active) | 1 (active) | 1 (active) | 1 (active) | 1 (active) | 1 (active) | 1 (active) | 1 (active) | 1 (active) | 1 (active) | 1 (active) | 0 (inactive) | 0 (inactive) | 1 (active) | 1 (active) | 1 µM
19 | N#CC(C#N)=NNc1cccc(Cl)c1 | 9 µM | 9 µM | 9 µM | 9 µM | 1 (active) | 1 (active) | 1 (active) | 1 (active) | 1 (active) | 1 (active) | 1 (active) | 1 (active) | 1 (active) | 1 (active) | 1 (active) | 1 (active) | 1 (active) | 1 (active) | 1 (active) | 9 µM

— the supplement of paper PMC7411054
